SARS PLP yeast: inhibitors of SARS-CoV papain-like protease in yeast; S. cerevisiae expressing SARS-CoV PLpro, growth rescue; actives 0.19% (n = 330,000); Potency, µM (titrated, usually from 32.9 µM), for the others: top-dose activity, positive = growth rescue, most hits filed as activators; AID 485353; calls by dose curve; note: 0% is about no effect; nearly all actives have a fitted effect of over 55% in size
NS1 inh: inhibitors of influenza NS1 protein function; actives 0.4% (n = 270,000); Potency, µM (titrated, usually from 46.1 µM), for the others: at the highest dose activity, positive = more growth; calls by dose curve; note: actives are rising curves; nearly all actives have a fitted effect of over 50% in size
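S. cerevisiae expressing influenza A NS1, grown in glucose, washed, then diluted 1:100 into pH 6.0 -URA galactose medium with 23 nl compound. Growth recovery read as OD600; NS1-free strain serves as control.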
Pf growth 48h: P. falciparum growth inhibition at 48 hours (one generation); P. falciparum luciferase growth in erythrocytes, 48 h; Potency, µM (top dose mostly 28.7 µM), inactives show at the top dose activity change, negative = inhibition, actives largely listed as inhibitors; actives 5.9% (n = 310,000); AID 504832; note: % is set by controls: 0 for no effect and ±100 for the full control effect
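In quantitative HTS format, infected erythrocytes bearing luciferase-reporter parasites were treated for a single generation at 37 C. Luminescence after adding detection reagent served as the growth measure.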
Pf growth 96h: P. falciparum growth inhibition at 96 hour, primary screen for plastid delayed-death inhibitors; actives 6.9% (n = 320,000); Potency, µM (top dose mostly 28.7 µM), for inactives: at the top dose activity change, negative = inhibition, usual class: inhibitors; P. falciparum luciferase reporter growth, 96 h; note: % is set by controls: 0 for no effect and ±100 for the full control effect
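Plates of compound plus infected erythrocytes (2% hematocrit, 0.05% parasitemia final) incubate 96 hours, 37 C, 5% CO2. Detection reagent added; reduced luminescence from the parasites' luciferase reporter flags inhibition.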
* hit, by the source's call; ? = inconclusive; . = not tested or not shown; [ ] = dose if it differs, or a comment. Rows were chosen to be rich in hits. Some 10% of all compounds tested hit in one or more screens of this group. Unless noted, calls come from the whole dose curve; as a rule, active = well fitted inhibition curve with a large enough effect; inconclusive = small, poorly fitted or top-dose-only effect, or another doubt; inactive = no such curve, though single readings can be large or run the other way. Potency is the fitted concentration of half-maximal effect.

SMILES | SARS PLP yeast | NS1 inh | Pf growth 48h | Pf growth 96h
Cc1nc(NC(=O)c2ccccc2)sc1-c1csc(NCc2ccccc2)n1 | -8% | ? | ? | .
CCO/C=C/C(=O)N(C)CCC#N | 1% | -2% | 13% | 12µM*
COc1ccc(Cn2c(CCC(=O)Nc3ccc(CC#N)cc3)nc3cccnc32)cc1 | 7% | 11% | ? | 3.7µM*
O=C(N/N=C/c1ccc(OC(F)F)cc1)c1ccc(CSc2nc3ccccc3[nH]2)cc1 | ? | 15% | -28% | 13µM*
Cc1c(C)c2c(OCC(=O)N3CCC[C@H]3C(=O)O)cc3c(c2oc1=O)CCC(C)(C)O3 | 2% | ? | ? | 13µM*
O=C(CCCC(=O)N(c1ccc2c(c1)OCCO2)C(C(=O)NC1CCCCC1)c1ccc(Cl)cc1)Nc1ccccn1 (stereo not drawn) | 1% | 3% | ? | ?
COc1ccc(N(CC(=O)N2CCOCC2)S(C)(=O)=O)cc1Cl | -1% | 5% | -14% | 12µM*
Cc1ccc(C(=O)NCC(c2ccco2)N2CCc3ccccc32)cc1C (stereo not drawn) | -14% | . | 9.3µM* | ?
O=C(O)/C=C\C(=O)N1Cc2cc3ccccc3nc2C1 | . | 1% | . | .
O=C(NC1(C(F)(F)F)NC(=O)N(Cc2ccccc2)C1=O)c1cccnc1 (stereo not drawn) | -5% | 1% | . | 2.9µM*
Cc1ccccc1CNC(=O)C(=O)NCCC1CCCCN1S(=O)(=O)c1ccccc1 (stereo not drawn) | 5% | . | 13µM* | ?
COc1cc2nc(N3CCN(C(=O)C4CCCO4)CC3)nc(N)c2cc1OC (stereo not drawn) | -4% | 5% | ? | -12%
COc1ccc(CC(=O)Nc2ccc(S(=O)(=O)N3CCCC3)cc2)c(OC)c1 | 1% | . | ? | ?
COc1cccc(NC(=O)c2cccc(S(=O)(=O)N3CCN(Cc4ccccc4)CC3)c2)c1 | -13% | . | ? | 7.4µM*
O=C(CSc1nnc(Cc2ccccc2)c(=O)[nH]1)Nc1ccccc1 | -2% | . | 5% | 14%
C[N+](C)(C)Cc1ccccc1 | 1% | -5% | ? | 1µM*
CCNC(=S)N1CCN(c2ccc([N+](=O)[O-])cc2)CC1 | -3% | -14% | 12µM* | 6.6µM*
O=c1c2ccccc2nc(SCc2ccccc2Cl)n1Cc1ccccc1 | 2% | -9% | ? | ?
Cc1cc(/C=N/NC(=O)CC#N)c(C)n1-c1ccc([N+](=O)[O-])cc1 | -2% | 8% | -14% | ?
Cc1ccc2[nH]c(=O)c3cc(C(=O)NC(C)C)sc3c2c1 | 1% | 3% | ? | ?
Cc1ccccc1C1CC(c2ccccc2OC(F)F)Nc2ncnn21 (stereo not drawn) | -3% | 0% | ? | 13%
Nc1c(C(=O)Nc2ccccc2)c2nc3ccccc3nc2n1-c1ccc(O)cc1 | -2% | -1% | 13µM* | -19%
CC#CC[N+](C)(C)CCCCCCCCCCCC | -61% | -58% | 2.9µM* | 0.59µM*
COc1ccc(S(=O)(=O)NCCOc2cccc3cccnc23)cc1OC | 0% | . | -37%[5.75 µM] | 15%
CCOC(=O)C1CCN(S(=O)(=O)c2c(Cl)ccc3nonc23)CC1 | -29% | -40% | -23% | 2.3µM*
SMILES | SARS PLP yeast | NS1 inh | Pf growth 48h | Pf growth 96h
Cc1cnc(C(=O)Nc2ccccc2-n2cccc2)cn1 | -5% | -5% | 8% | 12µM*
O=C(COc1ccccc1Cl)Nc1ccc(N2CCN(C(=O)c3ccccc3)CC2)cc1 | -8% | 11% | ? | 11%
CCOc1ccc(NC(=S)NNC(=O)c2cc(Br)ccc2Cl)cc1 | -3% | . | -8% | -33%[5.75 µM]
COc1ccc(NC(=O)CSc2nnc(C)s2)cc1S(=O)(=O)N1CCOCC1 | -7% | . | -18% | 10µM*
CC(=O)Nc1ccc(Cc2ccncc2)cc1 | 1% | 1% | 20% | -25%
COc1ccc(-c2nc(CS(=O)CC(=O)NC3CCCc4ccccc43)c(C)o2)cc1OC (stereo not drawn) | 1% | -16% | . | ?
O=C(COC(=O)c1ccc(NC(=O)C2CC=CCC2C(=O)O)cc1)c1ccccc1 (stereo not drawn) | 1% | 2% | 18% | -23%
Cc1cccc(NC(=O)C2CCCN2S(=O)(=O)c2ccc3c(c2)n(C)c(=O)c(=O)n3C)c1 (stereo not drawn) | -2% | -2% | 2% | 8.3µM*
CCN(CC)CCCNc1nc2cc(OC)c(OC)cc2c2nc(-c3cccnc3)nn12 | -2% | -5% | 4.1µM* | .
CO[C@H]1C[C@@H](O[C@@H]2[C@H](C)[C@H](O[C@@H]3O[C@@H](C)C[C@@H](N(C)C)[C@@H]3O)[C@H](C)C[C@]3(CO3)C(=O)[C@H](C)[C@H](O)[C@H](C)[C@H](C)OC(=O)[C@@H]2C)O[C@@H](C)[C@H]1O | . | . | -5%[12.8 µM] | -11%[12.8 µM]
COC(=O)c1ccc(CSc2nc3c(cnn3-c3ccc(F)cc3)c(=O)[nH]2)o1 | -10% | 8% | 13% | ?
O=C(Nc1ccccc1Cl)c1ccc2nc(N3CCOCC3)sc2c1 | -1% | 5% | 26% | ?
O=C(CSc1nc2ccccc2n1-c1ccccc1)Nc1ncc(Cl)cc1Cl | -11% | 12% | ? | 10µM*
COc1ccc(O)c(C(=O)c2cnc3c(c2)c(=O)[nH]c(=O)n3C)c1 | -6% | 6% | 11% | ?
Cc1cc(C(=O)O)cc(S(=O)(=O)NNC(=O)c2cccs2)c1C | -1% | 1% | 8% | 15%
Cc1cccc(NC(c2ccc(O)cc2)c2ccc3ccc(C)nc3c2O)n1 (stereo not drawn) | -2% | 11% | . | 67%
Cc1ccc(S(=O)(=O)N2[C@@H](c3ccccc3F)C(C(=O)O)=CC[C@H]2c2ccc3c(c2)OCO3)cc1 | 2% | . | ? | 12µM*
C[C@H]1CCCC(=O)CCCCCc2cc(O)cc(O)c2C(=O)O1 | -4% | 1% | 4.1µM* | 9.3µM*
COc1ccc(C(=O)N2CCn3c2nc2ccccc23)cc1 | 0% | 4% | 69% | 2%
Cc1ccccc1N1CC(C(=O)Nc2nnc(SCCN3CCOCC3)s2)CC1=O (stereo not drawn) | -1% | ? | ? | 4.1µM*
N#Cc1c(NC(=O)CSc2ncnc3sccc23)oc(-c2ccco2)c1-c1ccco1 | 0% | 4% | . | 2.3µM*
CCOC(=O)N1CCC(Nc2c(Nc3cccc(CC)c3)c(=O)c2=O)CC1 | -1% | -8% | 10µM* | ?
COc1cc(NC(=O)CN2C(=O)COc3ccc(S(=O)(=O)N4CCCC4)cc32)cc(OC)c1 | -2% | 1% | ? | 0.41µM*
CCc1cc2cc(C(=O)Nc3ccc(F)cc3)sc2s1 | 3% | -1% | -2% | 0.41µM*
COc1cc(OC)c(C2C(C(=O)O)c3ccccc3C(=O)N2C)cc1OC (stereo not drawn) | 3% | 7% | 3% | 15µM*
Cc1ccccc1CC(=O)N(CCN(C)C)CC1CCCN(Cc2ccccc2F)C1 (stereo not drawn) | 2% | 9% | ? | ?
COc1ccc(NC(=O)CC2C(=O)N(Cc3cccs3)C(=S)N2C(C)C)cc1 (stereo not drawn) | 1% | . | 2.6µM* | 29%[5.75 µM]

High-throughput results deposited in PubChem BioAssay by National Center for Advancing Translational Sciences (NCATS).
